Laboratory results from PubChem BioAssay.

experiment: small-molecule microarray binders of probe aEGFR, primary screen, biochemical, biotinylated probe, 635/667 nm fluorescence (AID 1097); conditions: higher = more signal;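 note: probe is a biotinylated anti-EGFR antibody binding compounds printed on slides; score combines fluorescence near 667 nm and signal to noise of each spot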

Compound | composite z-score
COc1ccc([Si](C)(C)[C@@H]2[C@@H](CC(=O)N3Cc4ccccc4C[C@H]3CO)O[C@]3(C(=O)N(Cc4cccc(N5C(=O)COc6ccccc65)c4)c4ccccc43)[C@H]2C)cc1 | -0.0981
C=C(C)[C@@H]1CC=C(C(O)C2C=CC3C(=O)N(Cc4ccccc4)C(=O)C3N2n2cnnc2)CC1 (stereo not given in full) | -0.161
C=C(C(=O)CC[C@@H](OC(C)=O)c1ccc(OCCO)cc1)C(C)C | 0.0073
COc1ccc(C(=O)Nc2cccc(CN3C(=O)[C@@]4(O[C@@H](CC(=O)N5Cc6ccccc6C[C@H]5CO)[C@H]([Si](C)(C)c5ccc(OC)cc5)[C@H]4C)c4ccccc43)c2)cc1 | 0.0276
CC[C@@H]1C=C(C(=O)O)[C@H](c2ccc(C(C)C)cc2)N1S(=O)(=O)c1ccc(C)cc1 | 0.516
[N-]=[N+]=NCc1ccccc1C[C@]1(C(=O)NCC(O)CO)COC(c2ccc(OCCCO)cc2)=N1 (stereo not given in full) | 0.204
[N-]=[N+]=Nc1ccccc1[C@@H]1OC(c2ccc(OCCCO)cc2)=N[C@]1(CCS(=O)(=O)c1ccccc1)C(=O)N1CCCCC1 | 0.292
O=C1OCCC/C=C\[C@H]2OC34C=CCN(Cn5nnc6ccccc65)C(=O)[C@H]3N(CCCO)C(=O)[C@@H]4C12 (stereo not given in full) | -0.232
C=CCC(OC(C)=O)[C@@H]1[C@@H](N(Cc2cc3ccccc3o2)C(=O)c2cccc3ccccc23)c2cc(OCCCO)ccc2N1C(=O)Cc1ccc(OC)cc1 (stereo not given in full) | -0.0967
Cc1ccc(N2C(=O)c3ccccc3[C@@H](C(=O)NCC(C)C)[C@@H]2c2ccc(CO)cc2)nc1 | -0.298
COCCOC(=O)N1C(=O)[C@@]2(c3ccccc31)[C@H](c1ccc(O)cc1)N1[C@H](c3ccccc3)[C@H](c3ccccc3)OC(=O)[C@H]1[C@@H]2C(N)=O | -0.16
CN(C)CCCC[C@@H]1NC(=O)[C@@H]2C[C@H](C(=O)NCCCCCN)[C@H](c3ccc(O)cc3)N2C1=O | -0.075
COCCOC(=O)N1C(=O)[C@@]2(c3cc(C#CCCO)ccc31)[C@H](C(=O)NC[C@H](O)c1ccccc1)[C@H]1C(=O)O[C@H](c3ccccc3)[C@H](c3ccccc3)N1[C@@H]2c1ccc(OCCO)cc1 | 0.0634
O=C1C2C=CC(C(O)C3CC=CCC3)N(n3cnnc3)C2C(=O)N1Cc1ccccc1 (stereo not given) | -0.314
CC(C)C(O)C1C=CC2C(=O)N(C)C(=O)C2N1N1CCCCC1 (stereo not given) | 0.0635
COC(=O)[C@@]1(Cc2ccc(F)cc2)[C@H]2c3cc(C(=O)N4CCCC4)n(CCc4ccc(OC)c(Br)c4)c3C[C@H]2CN1C(=O)c1ccccc1 | 0.324
COCCOC(=O)N1C(=O)[C@@]2(c3cc(C#CC4=CCCCC4)ccc31)[C@H](C(=O)N1CCN(c3ncccn3)CC1)[C@H]1C(=O)O[C@H](c3ccccc3)[C@H](c3ccccc3)N1[C@@H]2c1ccc(OCCO)cc1 | 0.145
O=C1OCC=C[C@H]2OC34C=CCN(CCN5CCOCC5)C(=O)[C@H]3N(CCCCCCO)C(=O)[C@@H]4[C@@H]12 (stereo not given in full) | 0.0792
NC(=O)[C@]1(Cc2ccccc2)N=C(c2ccc(OCCCO)cc2)O[C@@H]1c1ccccc1 | 0.0182
COc1ccccc1CN1C(=O)c2ccccc2[C@](Cc2ccccc2I)(C(=O)NCc2ccccc2)[C@@H]1c1ccc(CO)cc1 | -0.0432
CCCCN1CC=CC23O[C@@H]4C=CCCOC(=O)C4[C@H]2C(=O)N(CCCO)[C@@H]3C1=O (stereo not given in full) | -0.244
CC(C)NC(=O)[C@@]1(c2ccc([N+](=O)[O-])cc2)CC(=O)N(C(C)C)[C@@H]1c1ccc(CO)cc1 | -0.253
O=C1NC(=O)C2C1C=CC(C(O)c1cccs1)N2Nc1ccccn1 (stereo not given) | 0.119
CN(C)CCCCNC(=O)[C@@H]1C[C@@H]2C(=O)N[C@@H](CCCCN)C(=O)N2[C@@H]1c1cccc(OCCO)c1 | -0.223
C=CC[C@]1(C(=O)O)N=C(c2ccc(OCCCO)cc2)O[C@H]1c1ccccc1CN=[N+]=[N-] | -0.0239
